Source: PubChem (several laboratories)
Rows were chosen to be rich in hits. Some 3.6% of all compounds tested hit in one or more screens of this group.
Wnt act – activators of Wnt/beta-catenin signaling; Wnt/beta-catenin reporter cell assay, activator, plate reader; AID 743398; actives 1.2% (n = 300,000); activation, % at 9.35 µM; in the data active means activation above about 30%, passing the limit was not always enough; inconclusive means no clear call, values can overlap the other calls;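 further: 0% = neutral control wells and 100% = positive control wells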
A3G deaminase – blocks human APOBEC3G single-stranded DNA deamination; actives 0.28% (n = 330,000); recombinant A3G, ssDNA deamination FAM/TAMRA fluorescence; inhibition, % at 20 µM; Q9HC16;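 active means inhibition of at least 40% at 20 µM, with no more than 30% in the related APOBEC3A deaminase screen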;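 further: plate controls were DMSO wells with A3G for no effect and wells lacking A3G enzyme for full effect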
APOBEC3A inh – inhibitors of human APOBEC3A DNA deaminase. inhibition, % at 20 µM. P31941. actives 0.41% (n = 330,000). recombinant A3A, FAM/TAMRA ssDNA deamination fluorescence;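 active means at least 40% inhibition at 20 µM here, with at most 30% in a related deaminase screen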;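 further: plate controls were A3A with DMSO for no effect and wells lacking A3A enzyme for full effect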
Target sequence (P31941 whole entry, looked up): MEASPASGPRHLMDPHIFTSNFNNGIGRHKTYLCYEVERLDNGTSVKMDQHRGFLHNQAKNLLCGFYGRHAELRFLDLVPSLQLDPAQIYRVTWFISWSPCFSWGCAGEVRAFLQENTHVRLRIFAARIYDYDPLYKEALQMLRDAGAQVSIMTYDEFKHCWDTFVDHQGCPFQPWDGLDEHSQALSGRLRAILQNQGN
esBAF inh – inhibitors of esBAF chromatin remodeling in mouse ES cells | Bmi1-luciferase knock-in reporter, 24 h; 100% = twice the neutral-well signal | reporter increase, % at 12.5 µM | actives 2% (n = 350,000); in the data active means activation above about 40%; inconclusive means no clear call, values can overlap the other calls;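 further: 0% = median of the plate's neutral control wells and 100% = double that signal; a rise in the Bmi1 reporter signal indicates esBAF inhibition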
PHOSPHO1 block – blocks human PHOSPHO1 phosphatase activity | AID 1565 | inhibition, % at 13.3 µM | actives 1.1% (n = 290,000) | recombinant PHOSPHO1, absorbance phosphatase assay; in the data active means inhibition above about 60%
Target sequence (Q8TCT1 whole entry, looked up): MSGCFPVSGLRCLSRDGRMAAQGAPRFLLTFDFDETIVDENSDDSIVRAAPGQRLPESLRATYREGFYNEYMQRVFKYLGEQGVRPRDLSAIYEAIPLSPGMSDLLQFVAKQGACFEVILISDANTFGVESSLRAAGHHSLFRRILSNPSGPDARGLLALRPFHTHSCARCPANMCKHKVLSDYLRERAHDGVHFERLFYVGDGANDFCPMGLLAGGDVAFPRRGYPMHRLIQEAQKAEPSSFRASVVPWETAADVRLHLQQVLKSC
MITF act – activators of MITF-driven TRPM1 promoter activity in SK-MEL-5 cells. AID 588334. activation, % at 12.5 µM. actives 0.75% (n = 300,000). SK-MEL-5 TRPM1-promoter luciferase, 24 h; % of positive control, neutral wells = 0;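 active means mean activation of at least 80% with every replicate also reaching 80%; inconclusive means mean reaches 80% but some replicate falls short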;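 further: 0% = neutral control wells and 100% = parthenolide positive control wells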
Starred values were filed as active, the others as inactive; ? = inconclusive; . = not tested or not shown.

SMILES	Wnt act	A3G deaminase	APOBEC3A inh	esBAF inh	PHOSPHO1 block	MITF act
CC(C)NC(=O)N(C)C[C@@H]1Oc2c(NC(=O)c3nc4ccccc4s3)cccc2C(=O)N([C@@H](C)CO)C[C@H]1C	.	.	.	4	.	.
O=C(Nc1cccc(-c2ccc(N3CCOCC3)nn2)c1)c1ccccc1Cl	-3	-10	31	54*	.	107*
Clc1ccc(-c2nnc(-c3ccc(Br)o3)o2)c(Cl)c1	.	0	1	38	-7	126*
Cc1noc(C)c1NC(=O)Nc1ccc2c(c1)C(=O)N([C@H](C)CO)C[C@H](C)[C@H](CN(C)C(=O)Nc1ccc3c(c1)OCO3)O2	.	.	.	6	.	.
C[C@H](CO)N1C[C@H](C)[C@H](CN(C)Cc2ccc3c(c2)OCO3)Oc2ccc(NC(=O)Cc3cn(C)c4ccccc34)cc2CC1=O	.	.	.	-2	.	.
COc1ccc2cc(C(=O)C3CCCN(Cc4cnc(N5CCOCC5)s4)C3)ccc2c1 (stereo unspecified)	-1	-6	3	0	60*	-5
CC(C)C(=O)Nc1nc2cc3c(cc2s1)OCO3	29	3	-1	68*	22	.
C/C(=N\Nc1ccc([N+](=O)[O-])cc1)c1ccc(O)cc1	11	4	2	.	32	65
O=C(c1cc2cc(Cl)ccc2oc1=O)N1CCOCC1	.	-2	0	-13	34	0
CCNC(=O)[C@H]1[C@H](CO)[C@H]2Cn3c(ccc(-c4ccccc4)c3=O)[C@H]2N1C(=O)C1CCC1	.	.	.	2	.	.
COc1cccc(CNC(=O)Cn2cccc2C(=O)c2ccccc2C)c1	2	-4	-3	?	64*	6
CCOc1ccc(NC(=O)CCCCn2c(=O)[nH]c3ccsc3c2=O)cc1	37*	-4	4	4	20	9
Cc1nn(-c2ccc(Cl)cc2)c(=O)c2ccccc12	?	-6	-3	.	29	18
COc1ccc(C(=O)Nc2ccc(C(=O)N3CCCCC3C)cc2)c(OC)c1OC (stereo unspecified)	3	3	1	8	75*	1
COc1cc(CNc2ccc(N3CCN(C(C)=O)CC3)cc2)ccc1OCc1ccccc1	40*	-1	-3	.	24	-7
COc1ccccc1OCC(=O)Nc1sc2c(c1C(N)=O)CCC2	-2	14	11	77*	.	89*
COC(=O)c1cc(S(=O)(=O)NC2CCC(C)CC2)cn1C (stereo unspecified)	-2	-5	-4	.	64*	4
CSc1nnc(NC(=O)c2ccc(S(=O)(=O)N(C)C)cc2)s1	40*	-3	0	.	-3	5
CN(C)C(=O)C[C@H]1CC[C@H]2[C@@H](COC[C@H](O)CN2S(=O)(=O)c2ccccc2)O1	.	.	.	-2	.	.
O=C(C[C@H]1CC[C@@H]2[C@H](COC[C@H](O)CN2C(=O)c2cccnc2)O1)NCC1CC1	.	.	.	-2	.	.
CO[C@H]1CN(C)C(=O)c2ccc(NC(=O)c3ccc(F)cc3)cc2OC[C@H](C)N(C(=O)CC2CC2)C[C@H]1C	.	.	.	4	.	.
CCCNC(=O)N1[C@H](C#N)[C@@H](c2ccccc2)[C@@H]1CO	.	.	.	-1	.	.
O=c1c2cc3c(cc2[nH]c(=S)n1Cc1ccco1)OCO3	.	-8	-2	-5	78*	.
COc1cc(C)ccc1OCc1cc(C(=O)N2C[C@H]3CC[C@H]2C3)no1	10	-7	-3	13	-1	25
Cc1cnc(C(=O)Nc2ccc(C)c(S(=O)(=O)N(C)C)c2)cn1	0	-6	-3	.	12	0
SMILES	Wnt act	A3G deaminase	APOBEC3A inh	esBAF inh	PHOSPHO1 block	MITF act
FC(F)(F)c1ccccc1Nc1nccs1	-2	6	0	-9	95*	-5
CCCOc1ccc(C(=O)Nc2ccc3c(c2)OCO3)cc1	43*	-1	1	20	56	68
c1cncc(CSc2ccc(-c3ccc4c(c3)OCO4)nn2)c1	32*	-6	-4	49*	19	69
O=C1/C(=C/N(C(=O)c2ccco2)c2ccc(Cl)cc2)Sc2ccccc21	.	.	.	.	7	67
c1ccc(-c2csc(Nc3ccc4c(c3)OCCO4)n2)cc1	46*	-5	-2	14	2	23
C[C@H]1CN([C@@H](C)CO)C(=O)c2cc(C3=CCCCC3)cnc2O[C@@H]1CN(C)CC1CCOCC1	.	.	.	1	.	.
C[C@@H]1CN([C@H](C)CO)C(=O)c2cc(NC(=O)Nc3ccc4c(c3)OCO4)ccc2O[C@@H](C)CCCCO[C@H]1CN(C)S(=O)(=O)c1cn(C)cn1	.	.	.	58*	.	.
CC(=O)N[C@@H]1CC[C@@H](CC(=O)NCc2ccc(Cl)cc2)O[C@H]1CO	.	.	.	3	.	.
COC(=O)c1cccc(C(=O)Nc2cnc3ccccc3c2)n1	.	-11	-6	59*	10	18
Cc1cc(C(=O)Nc2cccc3c2O[C@H](CN(C)S(=O)(=O)c2cn(C)cn2)[C@@H](C)CN([C@@H](C)CO)C3=O)n(C)n1	.	.	.	-1	.	.
Cc1cc(C(=O)CSc2nnc3ccccn23)c(C)n1-c1ccccc1	.	-6	-1	.	-3	-77
N#Cc1ccccc1NC(=O)c1ccc(-c2ccccc2Cl)o1	-3	-4	-3	50*	-14	?
O=C(C(=O)N1CCCCCC1)c1c[nH]c2ccccc12	1	-4	-4	1	-11	.
COc1cccc(Nc2nnc(SCC(=O)Nc3sccc3C(N)=O)s2)c1	0	-7	-1	20	62*	-16
COc1ccccc1-c1cnc2c(c1)C(=O)N([C@H](C)CO)C[C@H](C)[C@@H](CN(C)C(=O)c1ccccc1)O2	.	.	.	1	.	.
O=C(Nc1ccc(Br)cc1)c1ccccc1Br	8	1	1	78*	.	101*
Brc1ccc(OCc2nc3ccccc3[nH]2)cc1	36*	-7	-2	?	39	100*
Nc1c(-c2ccccc2)cnc2cc(-c3ccccc3)nn12	56*	.	.	.	5	58
O=C(Nc1ccc2nc(-c3cccs3)[nH]c2c1)c1cccs1	30	2	3	.	-4	70
CCCCSc1nnc(-c2ccccc2N)c(=O)[nH]1	30	-6	-2	97*	90*	24
C[C@H](CO)N1C[C@H](C)[C@@H](CN(C)Cc2ccc(C(=O)O)cc2)Oc2c(NC(=O)Nc3ccc4c(c3)OCO4)cccc2C1=O	.	.	.	12	.	.
Cc1ccnc(N/C=C/C(=O)c2ccc(Br)cc2)c1	39*	-4	-2	-4	27	72
CN(C)c1ccc(/C=N/NC(=O)c2cc(=O)[nH]c3ccccc23)cc1	-4	-1	0	-7	16	7
CCCN1CCC(=O)N([C@H](CSc2ccc(C)cc2)Cc2ccccc2)CC1	-2	-6	-3	-15	22	8
CC(C)CC(=O)N1CCN(c2ccc([N+](=O)[O-])cc2Cl)CC1	-3	-7	7	5	-13	-1
COC(=O)C1=C(C)N(Cc2ccccc2C(F)(F)F)C(=NCc2ccc(C(F)(F)F)cc2)NC1c1cccc(F)c1 (stereo unspecified)	-4	.	.	.	.	.
